“And” between values parts separate entries of the source, which are not always exact repeats. Equal values may be shown once. Records with an inconclusive call do not appear. Where a call stands in place of a potency, no number is given. The source made the active and inactive calls. Calls come from the whole dose curve; as a rule, active = well fitted curve in the direction sought with a large enough effect; inconclusive = small, poorly fitted or top-dose-only effect, or another doubt; inactive = no such curve, though single readings can be large; an effect the other way counts as inactive or inconclusive.
What was measured:
[1] = Viability qHTS for spleen associated tyrosine kinase inhibitor (SYKi) naive MV4-11 cells (AID 1963823); conditions: MV4-11 AML viability, CellTiter-Glo luminescence, 72 h; series mostly up to 45 µM; note: nearly all actives have a fitted effect of over 40% in size
How it was run: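 Compounds were dispensed acoustically onto plates, MV4-11 cells (SYKi-naive) added at 500 per well, and plates incubated 72 hr at 37 C. CellTiter-Glo was added and luminescence measured after 10 min.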

[2] = Viability qHTS for spleen associated tyrosine kinase inhibitor (SYKi) drug resistant MV4-11 cells (AID 1963824); conditions: SYKi-resistant MV4-11 viability, CellTiter-Glo, 72 h; series mostly up to 45 µM; note: nearly all actives have a fitted effect of over 35% in size
How it was run: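 CellTiter-Glo luminescence, read 10 min after reagent addition, reports viability after a 72 hr compound exposure. Cells are an MV4-11 line made resistant to SYK inhibition, seeded at 500 per well onto compound-containing plates.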

[3] = Quantitative highthroughput screen to assess conditional lethalithy of NOMO1 cells grown in RPMI1640 with untreated serum (RPMI+s) (AID 1963876); conditions: NOMO1 AML cells in RPMI+serum, CellTiter-Glo viability, 48 h; series mostly up to 45.8 µM; note: nearly all actives have a fitted effect of over 35% in size
How it was run: (§1)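 Each medium arm—HPLM with 10% dialyzed FBS, or RPMI1640 with 5 mM glucose and 10% untreated or dialyzed FBS—was screened against an 11-point, 3-fold compound titration for 48 h at 37 °C, with CellTiter-Glo luminescence as endpoint.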

[4] = Quantitative highthroughput screen to assess conditional lethalithy of NOMO1 cells grown in RPMI1640 with dialyzed fetal bovine serum (RPMI+ds) (AID 1963877); conditions: NOMO1 in RPMI+dialyzed FBS viability, ATP luminescence, 48 h; series mostly up to 45.8 µM; note: nearly all actives have a fitted effect of over 30% in size
How it was run: as §1

[5] = Quantitative highthroughput screen to assess conditional lethalithy of NOMO1 cells grown in Human Plasma-Like Medium with dialyzed fetal bovine serum (HPLM+ds) (AID 1963878); conditions: NOMO1 AML cells in HPLM+ds, CellTiter-Glo viability, 48 h; series mostly up to 45.8 µM; note: nearly all actives have a fitted effect of over 35% in size
How it was run: as §1

[6] = Quantitative highthroughput screen to assess conditional lethalithy of P12 Ichikawa cells grown in Human Plasma-Like Medium with dialyzed fetal bovine serum (HPLM+ds) (AID 1963879); conditions: ATP luminescence, 48 h; Potency: viability; series mostly up to 45.8 µM; note: nearly all actives have a fitted effect of over 35% in size
How it was run: as §1

[7] = Quantitative highthroughput screen to assess conditional lethalithy of P12 Ichikawa cells grown in RPMI1640 with dialyzed fetal bovine serum (RPMI+ds) (AID 1963880); conditions: ATP luminescence, 48 h; Potency: P12-Ichikawa viability; series mostly up to 45.8 µM; note: nearly all actives have a fitted effect of over 35% in size
How it was run: as §1

[8] = Quantitative highthroughput screen to assess conditional lethalithy of P12 Ichikawa cells grown in RPMI1640 with untreated serum (RPMI+s) (AID 1963881); conditions: ATP luminescence, 48 h; Potency: viability; series mostly up to 45.8 µM; note: nearly all actives have a fitted effect of over 35% in size
How it was run: as §1

[9] = Quantitative highthroughput screen to assess conditional lethalithy of SEM cells grown in Human Plasma-Like Medium with dialyzed fetal bovine serum (HPLM+ds) (AID 1963882); conditions: SEM B-ALL cells in HPLM+ds, CellTiter-Glo viability, 48 h; series mostly up to 45.8 µM; note: nearly all actives have a fitted effect of over 35% in size
How it was run: as §1

[10] = Quantitative highthroughput screen to assess conditional lethalithy of SEM cells grown in RPMI1640 with unreated serum (RPMI+s) (AID 1963883); conditions: SEM B-ALL cells, CellTiter-Glo viability, 48 h; series mostly up to 45.8 µM; note: nearly all actives have a fitted effect of over 35% in size
How it was run: as §1

[11] = Cellular viability qHTS for adrenocortical cancer (ACC) cell line SW-13 (AID 1963989); conditions: SW-13 ACC cells viability, CellTiter-Glo, 48 h; activity (max response): hits give low values; note: nearly all actives have a fitted effect of over 65% in size;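 for activity (max response): cells grown in serum-free medium with ITS supplement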
How it was run: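 48 h treatment, SW-13 in ITS/DMEM serum-free; doses up to 46 uM; readout CellTiter-Glo luminescence; curve fit four-parameter logistic.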

[12] = Cellular viability qHTS for adrenocortical cancer (ACC) cell line NCI-H295R (AID 1963990); conditions: CellTiter-Glo ATP luminescence, 48 h; series mostly up to 46.1 µM; note: nearly all actives have a fitted effect of over 60% in size
How it was run: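 Compound titrations (up to 46 uM final) are applied to NCI-H295R cultures for 48 h at 37C. Viable cell number is estimated by CellTiter-Glo signal, normalised to DMSO and doxorubicin controls.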

[13] = Quantitative highthroughput screen to assess conditional lethalithy of SEM cells grown in RPMI1640 with dialyzed fetal bovine serum (RPMI+ds) (AID 1963884); conditions: SEM B-ALL cells, RPMI+dialyzed FBS, CellTiter-Glo viability, 48 h; series mostly up to 45.8 µM; note: nearly all actives have a fitted effect of over 35% in size
How it was run: as §1
Potency is the fitted concentration of half-maximal effect.

Row | Structure (SMILES) | Potency [1] | Potency [2] | Potency [3] | Potency [4] | Potency [5] | Potency [6] | Potency [7] | Potency [8] | Potency [9] | Potency [10] | Potency [11] | Potency [12] | Potency [13] | activity (max response) [11] | viability (% of control) [1] | viability, % of control [2]
1 | CCN(CC)CCOc1ccc(Nc2ncc3cc(-c4c(Cl)cccc4Cl)c(=O)n(C)c3n2)cc1 | 0.0661 µM (active) | 0.118 µM (active) | 2640 nM (active) | 2960 nM (active) | 2640 nM (active) | 3720 nM (active) | 3320 nM (active) | 2960 nM (active) | 1660 nM (active) | 1050 nM (active) | 1000 nM (active) | 794 nM (active) |  |  |  | 
2 | COCCNCCCn1c(C(=O)CF)c(-c2ccc(C)cc2)c2c(N)ncnc21 | 4.17 µM (active) | 6.61 µM (active) | inactive | inactive | inactive | inactive | inactive | inactive | 11800 nM (active) | 166 nM (active) |  | inactive | 743 nM (active) | 7.79% (inactive) |  | 
3 | CCOC(=O)C(C)Oc1cccc2c(=O)n(CC(=O)Nc3ccc4c(c3)OCCO4)ccc12 (stereo unspecified) | 1.48 µM (active) | 0.934 µM (active) | inactive | inactive | inactive | inactive | inactive | inactive | inactive | inactive |  | inactive |  | 14.3% (inactive) |  | 
4 | Cc1cc2cc3c(C)cc(=O)oc3c(C)c2o1 | inactive | inactive | inactive | inactive | inactive | inactive | inactive | inactive | inactive | inactive |  | inactive | inactive | 0.204% (inactive) and 7.11% (inactive) |  | 
5 | O[C@@H](COc1cccc2ncccc12)CN1CCN(C2c3ccccc3[C@@H]3[C@H](c4ccccc42)C3(F)F)CC1 (stereo partly specified) | 5.9 µM (active) and 9.2 µM (active) | 6.61 µM (active) and 9.2 µM (active) | inactive | inactive | inactive | inactive | inactive | inactive | inactive |  |  |  | inactive |  |  | 
6 | Cc1nc(N)ncc1-c1nc(N2CCOCC2)c2sc(C(C)(C)O)cc2n1 | 2.59 µM (active) and 3.32 µM (active) | 3.66 µM (active) and 5.9 µM (active) | 209 nM (active) | 332 nM (active) | 37.2 nM (active) | 83.3 nM (active) | 372 nM (active) | 372 nM (active) | 148 nM (active) | 33.2 nM (active) |  | 2240 nM (active) | 74.3 nM (active) |  |  | 
7 | CC(C)[C@H](O)C(=O)N[C@@H](C)C(=O)N[C@@H]1C(=O)N(C)CCc2ccccc21 | inactive | inactive | inactive | inactive | inactive | inactive | inactive | inactive | inactive | inactive |  | inactive | inactive | 8.71% (inactive) |  | 
8 | COc1ncc(-c2ccc3c(Nc4cc(Oc5cc(F)cc(F)c5)cc(C(=O)O)c4)c(S(=O)(=O)NC4CC4)cnc3c2)c(OC)n1 | inactive | inactive | inactive | inactive | inactive | inactive | inactive | inactive | inactive | inactive |  | inactive | inactive |  |  | 
9 | COc1ccc2c(Oc3ccc(NC(=O)c4c(C)n(CC(C)(C)O)n(-c5ccccc5)c4=O)cc3F)ccnc2c1 | 0.0934 µM (active) | 0.148 µM (active) | inactive | 18700 nM (active) | inactive | inactive | inactive | inactive |  | 3320 nM (active) |  |  |  |  |  | 
10 | COc1ccc2cccc(CCNC(C)=O)c2c1 | inactive | inactive | inactive | inactive | inactive | inactive | inactive | inactive |  |  |  | inactive |  | 13% (inactive) |  | 
11 | CCc1ccc(C(=O)Nc2cc(CN3CCN(C)CC3)cc(C(F)(F)F)c2)cc1C#Cc1cnc2ccnn2c1 | 2.59 µM (active) and 2.06 µM (active) | 3.66 µM (active) and 1.84 µM (active) | inactive | inactive | inactive | inactive | inactive | inactive |  | inactive | 10000 nM (active) | 7940 nM (active) |  |  |  | 
12 | CC1=CC(=O)c2ccccc2C1=O | 7.42 µM (active) | 4.68 µM (active) | inactive | inactive | inactive | inactive | inactive | inactive |  |  |  | inactive |  | 13.5% (inactive) |  | 
13 | CN[C@@H](C)[C@H]1[C@H](O)C[C@@]2(C)[C@@H]3CC[C@H]4C(C)(C)[C@@H](NC)CC[C@@]45C[C@@]35CC[C@]12C |  |  | inactive | inactive | inactive | inactive | inactive | inactive |  | inactive |  |  | inactive | -3.37% (inactive) | 79.2% [at 9.25 µM] (inactive) | 80.2% [at 9.25 µM] (inactive)
14 | C=C1C(=O)[C@@]23C(CC[C@@H]1[C@H]2O)[C@@]12CO[C@]3(O)[C@@H](O)[C@@H]1C(C)(C)CC[C@@H]2O (stereo partly specified) | 1.32 µM (active) | 1.3 µM (active) | 20900 nM (active) | 23500 nM (active) | 18700 nM (active) | 13200 nM (active) | 7430 nM (active) | 7430 nM (active) | 8330 nM (active) |  | 28200 nM (active) | 10000 nM (active) |  |  |  | 
15 | Cc1ncc([N+](=O)[O-])n1CC(C)O (stereo unspecified) | inactive | inactive | inactive | inactive | inactive | inactive | inactive | inactive |  |  |  | inactive |  | -11% (inactive) |  | 
16 | COc1ccc(C[C@@H](C)[C@@H](C)Cc2ccc(OC)c(OC)c2)cc1OC | 6.61 µM (active) | 11.8 µM (active) | 2350 nM (active) | 2640 nM (active) | 833 nM (active) | 2350 nM (active) | 2350 nM (active) | 2350 nM (active) |  | 2640 nM (active) |  | inactive | 2640 nM (active) | -32.2% (inactive) |  | 

From PubChem BioAssay (NCATS)
